PLK1 PBD inh: PLK1 (human) polo-box domain binding inhibition; P53350; Plk1 PBD binding of FITC phosphopeptide, fluorescence polarization; Potency, µM, usual class: inhibitors; 2.8% of 360,000 active; AID 720504; note: series mostly up to about 57 µM; nearly all actives have a fitted effect of over 65% in size
Target sequence (P53350 whole entry, looked up, the tested form may be a part): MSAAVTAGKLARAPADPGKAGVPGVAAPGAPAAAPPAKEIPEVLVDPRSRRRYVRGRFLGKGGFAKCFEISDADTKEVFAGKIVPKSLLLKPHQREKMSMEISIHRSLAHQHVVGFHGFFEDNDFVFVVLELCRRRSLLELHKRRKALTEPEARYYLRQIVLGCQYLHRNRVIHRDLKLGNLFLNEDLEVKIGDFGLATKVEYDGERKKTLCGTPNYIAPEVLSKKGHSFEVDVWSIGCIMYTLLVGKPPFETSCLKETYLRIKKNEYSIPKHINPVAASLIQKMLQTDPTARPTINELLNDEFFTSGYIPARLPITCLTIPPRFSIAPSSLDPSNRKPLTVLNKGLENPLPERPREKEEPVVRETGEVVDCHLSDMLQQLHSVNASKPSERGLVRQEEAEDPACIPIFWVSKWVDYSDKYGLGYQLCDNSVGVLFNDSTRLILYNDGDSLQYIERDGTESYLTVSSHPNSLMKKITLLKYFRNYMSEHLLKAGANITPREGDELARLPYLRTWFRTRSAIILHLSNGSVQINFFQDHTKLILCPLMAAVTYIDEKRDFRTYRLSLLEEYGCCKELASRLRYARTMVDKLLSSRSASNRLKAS
Sfp inh: inhibitors of Bacillus subtilis Sfp phosphopantetheinyl transferase; Q9F4F7; Biochemical Sfp PPTase activity, qHTS; Potency, µM, most hits filed as inhibitors; 3.5% of 310,000 active;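 note: the enzyme is Sfp with the accession as filed and its product quenches rhodamine fluorescence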
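Fluorescence-quenching assay with 15 nM Sfp, 5 uM rhodamine-CoA and 12.5 uM BHQ-2-labelled ybbR peptide in pH 7.6 Hepes/MgCl2 buffer. Enzyme was pre-incubated with compound for 15 min at room temperature. Rate was taken from the 30-min fluorescence change (525/598 nm).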
VDR inhibitor: inhibitors of human vitamin D receptor | Potency, µM, most hits filed as inhibitors | 0.93% of 400,000 active | VDR-SRC2-3 peptide fluorescence polarization, 2 h
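The screen uses fluorescence polarization to detect compounds that interfere with recruitment of the SRC2-3 coactivator peptide to VDR; plates are read after 2 h at room temperature.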
CCT chaperon mod: modulators of cytosolic chaperonin (CCT/TRiC) activity | purified chaperonin ATPase assay, HTRF ADP detection, 30 min | activity change, % (test concentration not listed), hits read low | 0.3% of 360,000 active; in the data active = activity change below about -30%
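First, chaperonin was dispensed at 40 nM or 20 nM final depending on batch activity. Next, compounds were pinned at 76 uM and ATP added at 10 uM. After 30 min at 37 °C, ADP detection reagents ran 30 min at ambient temperature.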
G9a block: blocks human histone lysine methyltransferase G9a. Q96KQ7. G9a H3K9 monomethylation, AlphaScreen, 2 h. 8.8% of 350,000 active. Potency, µM (series often up to 102 µM), hits mostly inhibitors; note: nearly all actives have a fitted effect of over 75% in size
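Chemiluminescent proximity detection of H3K9 monomethylation, read after 10 min bead incubation in the dark. Reaction: 20 nM G9a, 500 nM biotin-H3K9 peptide, 20 uM SAM cofactor, 2 h, room temperature, following 15 min enzyme-compound preincubation.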
MmCpn inh: inhibitors of Methanococcus maripaludis chaperonin TRiC (MmCpn). purified Mm-Cpn ATPase, ADP Transcreener TR-FRET. Potency, µM (series often up to 76.9 µM), actives largely listed as inhibitors. 0.031% of 330,000 active; note: nearly all actives have a fitted effect of over 80% in size
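Reaction buffer contained 30 mM Tris pH 7.4, 100 mM KCl, 5 mM MgCl2 and 1 mM DTT. Mm-CPN (25 nM final) hydrolysed 10 uM ATP over 30 min at 37°C; ADP was read by HTRF.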
Each line names hits and unclear results; the compound was inactive in the other large screens; ! = a repeat was not active. An excerpt weighted towards active compounds, which were near 10% of everything screened. Unless noted, calls come from the whole dose curve; as a rule, active = well fitted curve in the direction sought with a large enough effect; inconclusive = small, poorly fitted or top-dose-only effect, or another doubt; inactive = no such curve, though single readings can be large; an effect the other way counts as inactive or inconclusive.

O=C(Nc1ccc(Br)cc1C(=O)O)c1ccc2c(c1)C(=O)N(Cc1ccccc1)C2=O	PLK1 PBD inh inconclusive, VDR inhibitor inconclusive
Cc1nc(-c2ccc(-c3ccc(C(=O)N4CCc5cc6c(cc54)C4(CCN(C)CC4)CO6)cc3)c(C)c2)no1	Sfp inh 63µM (no result: PLK1 PBD inh, VDR inhibitor, CCT chaperon mod, MmCpn inh)
CCC(C)N1C(=O)NC(=O)C2(Cc3cc(C)ccc3N(C)C2)C1=O (configuration not stated)	PLK1 PBD inh inconclusive, G9a block inconclusive
CC1CCCC(C)N1C(=O)CSc1nc2c(c(=O)n(C)c(=O)n2C)n1C (configuration not stated)	MmCpn inh inconclusive
Cc1ccc2c(c1)[C@@H]1CN(C)CC[C@H]1N2	none (no result: PLK1 PBD inh, CCT chaperon mod, MmCpn inh)
CNC(C)[C@@H](O)c1ccc(O)cc1 (some centres not stated)	none (no result: PLK1 PBD inh, CCT chaperon mod, MmCpn inh)
CCCCCCCCn1sccc1=O	PLK1 PBD inh 4.7µM, VDR inhibitor 3.5µM (no result: Sfp inh)
COc1cc(OC)c(OC)cc1CNCCc1ccc2c(c1)OCO2	G9a block 28µM
c1ccc2nc3ccccc3nc2c1	G9a block 45µM
O=C(c1ccncc1)N1CCC2(CC1)CN(Cc1ccccc1)C2	none (no result: PLK1 PBD inh, CCT chaperon mod, MmCpn inh)
Nc1nc2ccc(Cl)cc2c2nc(-c3ccco3)nn12	VDR inhibitor inconclusive, G9a block 2.5µM! (no result: PLK1 PBD inh, CCT chaperon mod)
Cn1cc(/C=C2\C(=O)NC(=O)N(c3ccccc3)C2=O)c2ccccc21	none
Cc1cc(C)nc(OC(=O)c2ccc(Cl)cc2Cl)n1	none (no result: PLK1 PBD inh, VDR inhibitor, CCT chaperon mod)
C=C(C)C1CCC(C)=CC1c1c(OC)cc(C)cc1OC (configuration not stated)	none (no result: PLK1 PBD inh, CCT chaperon mod, G9a block, MmCpn inh)
COc1ccc(NC(=O)CN2C(=O)C(C)N=C(c3ccccc3F)c3cc(Cl)ccc32)c(OC)c1 (configuration not stated)	none (no result: PLK1 PBD inh, Sfp inh, CCT chaperon mod, MmCpn inh)
COc1ccc(CN2CCN(C(=O)COc3ccc4ccccc4c3)CC2)c(OC)c1	Sfp inh inconclusive, G9a block 11µM
COc1ccc2c(c1)CC1(CN2C)C(=O)NC(=O)N(c2ccc(F)cc2)C1=O (configuration not stated)	G9a block 20µM
CCOC(=O)C1C(C=C(C)C)C1(C)C (configuration not stated)	none (no result: PLK1 PBD inh, CCT chaperon mod, G9a block, MmCpn inh)
CCCN1CCc2cccc3c2[C@H]1Cc1ccc(O)c(O)c1-3	VDR inhibitor 7.9µM!, G9a block 1.7µM (no result: Sfp inh, MmCpn inh)
O=P(O)(O)c1ccccc1OCCOCCOCCOCCOc1ccccc1P(=O)(O)O	G9a block 10µM
CCC(=O)Nc1ccc(N2CCN(CC)CC2)c(Cl)c1	G9a block 79µM
O=C1CC(N2CCC(n3c(=O)[nH]c4ccccc43)CC2)C(=O)N1c1ccc(F)cc1 (configuration not stated)	G9a block inconclusive
O=C1CC(=O)N(Cc2ccccc2)C(=S)N1	G9a block 79µM
Cn1cnc(CCN)c1	G9a block 7.9µM! (no result: Sfp inh, MmCpn inh)
CCN(CC)C(=O)c1ccc(NC(=O)CCn2nc(-c3ccc(Cl)cc3)c3ccccc3c2=O)cc1	VDR inhibitor inconclusive (no result: PLK1 PBD inh, Sfp inh, CCT chaperon mod, MmCpn inh)
CCOC(=O)c1ccc2c(c1)N(CC)C(=O)c1ccccc1S2	G9a block 45µM
O=c1c2ccccc2sn1-c1ccc(Cl)cc1	PLK1 PBD inh 3µM (no result: Sfp inh, VDR inhibitor, G9a block, MmCpn inh)
CC(N)Cc1c[nH]c2ccc(O)cc12 (configuration not stated)	G9a block 7.9µM (no result: MmCpn inh)
CN1/C(=C\C=C\C2=[N+](C)c3ccc4ccccc4c3C2(C)C)C(C)(C)c2ccccc21	Sfp inh 16µM, G9a block 10µM (no result: PLK1 PBD inh, VDR inhibitor, CCT chaperon mod)
NC(Cn1ccc(=O)c(O)c1)C(=O)O (configuration not stated)	none (no result: PLK1 PBD inh, CCT chaperon mod, MmCpn inh)
O=C(C(=O)N1CCOCC1)c1cn(Cc2ccccc2F)c2ccccc12	none (no result: G9a block)
C#CCOC(C(=O)OCCN(C)C)(c1ccccc1)c1ccccc1	none (no result: PLK1 PBD inh, CCT chaperon mod, MmCpn inh)
O=C(O)[C@H]1[C@H]2CN[C@H](C(=O)O)[C@H]21	Sfp inh inconclusive (no result: PLK1 PBD inh, CCT chaperon mod, MmCpn inh)
COc1ccccc1N1C(=O)NC(=O)/C(=C/c2ccc3c(c2)Cc2ccccc2-3)C1=O	PLK1 PBD inh 5.3µM, Sfp inh 50µM, VDR inhibitor inconclusive, G9a block inconclusive
Clc1c(Cl)c(Cl)c(Cl)c(Cl)c1Cl	none (no result: PLK1 PBD inh, CCT chaperon mod, G9a block, MmCpn inh)
C#C[C@]1(O)CC[C@H]2[C@@H]3CCC4=Cc5nc6nc7ccccc7n6cc5C[C@]4(C)[C@H]3CC[C@@]21C	PLK1 PBD inh inconclusive, VDR inhibitor inconclusive, G9a block 25µM (no result: Sfp inh)
COc1ccc(OC)c(-n2c(O)c(C=Nc3c(C)n(C)n(-c4ccccc4)c3=O)c(=O)[nH]c2=S)c1	Sfp inh 45µM (no result: G9a block)
COc1ccc(C2SCC(=O)Nc3c2c(=O)[nH]n3C2CCCCCC2)cc1 (configuration not stated)	G9a block 71µM
CCN1/C(=C/C=C/C2=[N+](CC)c3ccccc3C2(C)C)C(C)(C)c2ccccc21	none (no result: Sfp inh, VDR inhibitor, G9a block, MmCpn inh)
C=C(C)c1cc2cc(C(C)=O)c(O)cc2o1	none (no result: PLK1 PBD inh, CCT chaperon mod, G9a block, MmCpn inh)
CSc1ccc(C(=O)C2CCCN(Cc3cc4ccccc4[nH]3)C2)cc1 (configuration not stated)	PLK1 PBD inh 30µM, VDR inhibitor 89µM, G9a block 16µM, MmCpn inh inconclusive
Oc1ccc2c3c1O[C@H]1c4c(c5ccccc5n4Cc4ccccc4)C[C@]4(O)[C@H](C2)N(CC2CC2)CC[C@@]314	VDR inhibitor inconclusive (no result: PLK1 PBD inh, CCT chaperon mod, G9a block, MmCpn inh)
COCCN1C(=O)NC(=O)/C(=C\c2ccc(Br)cc2)C1=O	PLK1 PBD inh 5.3µM, Sfp inh 50µM, VDR inhibitor inconclusive, G9a block 45µM
Cc1ccc(-n2sc3ccccc3c2=O)cc1	PLK1 PBD inh 0.95µM, Sfp inh 1.3µM, VDR inhibitor 3.2µM, G9a block 1.1µM
O=C(c1cn(Cc2ccccc2F)c2ncccc12)C(F)(F)F	CCT chaperon mod -36
CCOc1cncc(/C=C/CCNC)c1	VDR inhibitor inconclusive (no result: PLK1 PBD inh, CCT chaperon mod, G9a block, MmCpn inh)
CCOc1cc2c(cc1OCC)-n1cccc1C(c1cccc(F)c1F)NC2 (configuration not stated)	G9a block 45µM
COc1ccc(NC(=O)CN2C(=O)CN=C(c3ccccc3)c3ccccc32)c(OC)c1	none (no result: PLK1 PBD inh, Sfp inh, CCT chaperon mod, MmCpn inh)
O=C(Cn1ccc2ccccc2c1=O)NCC(=O)N1CCC2(CC1)OCCO2	none
